Source: PubChem BioAssay
An excerpt weighted towards active compounds, which were near 15% of everything screened.
DT40 TDP1 CPT: growth inhibition of DT40 Tdp1-/-;hTDP1 cells with camptothecin (screen for TDP1 inhibitors); chicken DT40 Tdp1-/-;hTDP1 cells + 20 nM CPT, ATP luminescence, 48 h; Potency, µM (doses to about 46.2 µM), for inactives: at the highest dose activity change, negative = growth inhibition, actives largely listed as inhibitors; 12% of 420,000 active; AID 686979; further: nearly all actives have a fitted effect of over 55% in size
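Cell growth measured by CellTiter-Glo luminescence after a minimum 48 h, 37 C compound exposure with 20 nM CPT in Tdp1-knockout DT40 cells stably expressing hTDP1, seeded 400/well; qHTS titration format.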
TDP1 cell noCPT: qHTS for Inhibitors of human tyrosyl-DNA phosphodiesterase 1 (TDP1): qHTS in cells in absence of CPT. DT40 Tdp1-/- hTDP1 cells, no CPT, ATP luminescence, 48 h. Potency, µM (titrated, usually from 46.2 µM), inactives show at the top dose activity change, negative = growth inhibition, most hits filed as inhibitors. 15% of 420,000 active. AID 686978, 2013; further: nearly all actives have a fitted effect of over 55% in size
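A cellular qHTS used chicken DT40 cells lacking endogenous Tdp1 but carrying stably transfected human TDP1. Compounds were applied without camptothecin, and cell growth kinetics were judged by ATP-dependent luminescence after ≥48 hr.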
RORgamma inh: inhibitors of mouse ROR gamma transcriptional activity | Potency, µM (top dose mostly 53.6 µM), for the others: at the highest dose activity change, negative = inhibition, most hits filed as inhibitors | AID 2551 | 5.4% of 310,000 active | P51450 | Drosophila S2 Gal4-RORgamma UAS-luciferase reporter, 20 h; further: nearly all actives have a fitted effect of over 60% in size
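Using a luciferase readout, inhibitors were identified by reduced reporter activity in Drosophila cells coexpressing a copper-inducible Gal4–ROR gamma fusion and UAS-driven Photinus luciferase, incubated 20 hr after 700 uM copper sulfate.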
ALOX12 inh: inhibitors of human 12S-lipoxygenase ALOX12. P18054. purified 12hLO, xylenol orange hydroperoxide absorbance. Potency, µM (top dose mostly 108 µM), without a hit: top-dose activity change, negative = inhibition, usual class: inhibitors. 1.1% of 580,000 active
Target sequence (P18054 whole entry, looked up): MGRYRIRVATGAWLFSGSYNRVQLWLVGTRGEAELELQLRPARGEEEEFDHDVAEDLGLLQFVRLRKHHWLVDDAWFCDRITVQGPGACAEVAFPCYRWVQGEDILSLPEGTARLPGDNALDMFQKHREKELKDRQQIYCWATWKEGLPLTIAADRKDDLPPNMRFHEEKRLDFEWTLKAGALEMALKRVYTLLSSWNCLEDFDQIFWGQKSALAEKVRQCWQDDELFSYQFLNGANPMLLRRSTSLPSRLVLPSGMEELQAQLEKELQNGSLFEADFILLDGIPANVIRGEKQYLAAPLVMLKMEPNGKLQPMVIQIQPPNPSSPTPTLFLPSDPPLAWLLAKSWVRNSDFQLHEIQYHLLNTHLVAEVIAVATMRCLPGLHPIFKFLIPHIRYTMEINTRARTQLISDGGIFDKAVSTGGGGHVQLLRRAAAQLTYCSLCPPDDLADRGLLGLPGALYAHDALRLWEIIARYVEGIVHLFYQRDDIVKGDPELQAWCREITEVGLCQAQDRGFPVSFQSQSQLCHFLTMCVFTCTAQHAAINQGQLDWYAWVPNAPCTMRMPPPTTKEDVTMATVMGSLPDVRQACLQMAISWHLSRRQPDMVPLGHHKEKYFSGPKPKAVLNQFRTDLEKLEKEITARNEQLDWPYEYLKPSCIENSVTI
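Purified human 12hLO (150 nM final) in 25 mM Hepes, 0.01% Triton X-100, pH 7.0 was preincubated 15 min at room temperature with compound. Then 40 uM arachidonic acid was added, 30 min. Hydroperoxide was read by Fe-XO absorbance ratio 573/405 nm.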
VP16 counter: inhibits Gal4-VP16 luciferase reporter, ROR gamma counter-screen. Drosophila S2 Gal4-VP16 UAS-luciferase, luminescence, 20 h. Potency, µM (titrated, usually from 53.6 µM), inactives show at the top dose activity, negative = inhibition, actives largely listed as inhibitors. 3.5% of 310,000 active;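 further: Gal4-VP16 expression switched on by copper sulfate through the metallothionein promoter; nearly all actives have a fitted effect of over 50% in size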
ELG1 DNA repair: ELG1-dependent DNA repair inhibition; AID 504467; 2.3% of 330,000 active; HEK293T ELG1-luciferase reporter, luminescence, 16 h; DNA damage induced by 5-fluorouridine; Potency, µM (top dose mostly 46.1 µM), for the others: at the highest dose activity change, negative = inhibition, hits mostly inhibitors; further: nearly all actives have a fitted effect of over 55% in size
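Cells (2,000 per well) received 5-fluorouridine plus test compound or DMSO and were incubated 16 hr at 37 °C, 5% CO2. Luciferase activity was read by luminescence 30 min after ONE-Glo addition; signal suppression marked inhibition of damage-induced ELG1 function.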
Active calls of the source: *; ? = inconclusive; . = no result shown; [ ] = another dose, or the depositor's remark. The call rests on the fitted dose curve; in most records, active means well fitted curve in the direction sought with a large enough effect; inconclusive means small, poorly fitted or top-dose-only effect, or another doubt; inactive means no such curve, though single readings can be large; an effect the other way counts as inactive or inconclusive. On the % scale 0 is the no-effect control and ±100 the full control effect; potency means the concentration at half of the fitted maximal effect.

SMILES | DT40 TDP1 CPT | TDP1 cell noCPT | RORgamma inh | ALOX12 inh | VP16 counter | ELG1 DNA repair
COc1ccccc1N1CCN(C2CCCN(C(=O)c3csc(C)n3)C2)CC1 (centres undefined) | -4% | ? | -4% | 0% | -6% | -4%
Cc1ccc(NCc2cccn2-c2nnc(N3CCC(C(=O)NCCC(C)C)CC3)s2)cc1 | ? | 21µM* | . | -19% | . | .
COCCNC(=S)N(CCc1c(C)[nH]c2ccc(F)cc12)Cc1ccc(C)cc1 | ? | 18µM* | ? | 0% | ? | ?
CCOC(=O)c1ccccc1NC(=O)c1cc2c(=O)oc3ccc(C)cc3c2s1 | 1% | 0% | . | 0% | . | .
O=c1cc(CCl)[nH]c2nc3ccccc3n12 | -8% | -3% | 6% | 0% | -10% | -9%
Cc1ccsc1CN(Cc1ccc(CN(C)S(C)(=O)=O)o1)CC(C)C | . | . | . | 37% | . | .
COc1cc(NC(=O)c2ccc(N)nc2)cc(C(=O)Nc2cccc(C(F)(F)F)c2)c1 | ? | 16µM* | 11% | ? | -3% | ?
O=C(Nc1nccs1)c1cnccn1 | 3% | -4% | ? | 4% | -9% | 18%
COc1cccc(NC(=O)Nc2cc(C)ccc2OC)c1 | -5% | ? | -11% | 27% | -19% | 3%
O=C(N/N=C/c1c[nH]c2ccccc12)c1ccncc1 | 31% | -12% | ? | -24% | ? | 19%
CCc1nc(C)c(CC(=O)N[C@@H]2CCNC[C@H]2O)c(=O)[nH]1 | . | . | . | -1% | . | .
CCn1nc(C)cc1C(=O)Sc1cccc(Br)c1 | 3.7µM* | 4.6µM* | ? | -164% | ? | 13%
CCc1nc2c(OCCOc3ccc(F)cc3)cccn2c1N(C)C(=O)c1ccc(C)cc1 | ? | 15µM* | . | ? | . | .
c1ccc(-c2n[nH]c(-c3ccccn3)n2)cc1 | ? | ? | 1.1µM* | 0% | 1.1µM* | ?
CCN(CC)c1ccc(/C=C/c2c(C)cnc3ccccc23)cc1 | ? | 11µM* | . | . | . | .
O=C(NCc1ccccc1Cl)C1CCN(S(=O)(=O)c2ccc(N3CCCC3=O)cc2)CC1 | 16µM* | ? | -35% | 10% | -20% | 14%
CCCCC1(C)Nc2ccccc2-c2nc3ccccc3n21 (centres undefined) | 16µM* | ? | -21% | 1% | 13% | ?
Nc1ncc(Br)cc1S(=O)(=O)NCCC(=O)NCc1ccc(F)cc1 | -15% | 15% | -10% | -1% | -7% | -9%
Cc1oc(-c2nc(C#N)c(NCc3cccnc3)o2)cc1S(=O)(=O)N1CCCCCC1 | . | . | . | 48% | . | .
O=C(/C=C/c1ccco1)NC(=S)Nc1nc(-c2ccc3ccccc3c2)cs1 | 3.3µM* | 4.1µM* | 7.9µM* | ? | ? | 23%
CCOc1ccc(S(=O)(=O)Nc2ccc3oc(C)c(C(=O)OCCOC)c3c2)cc1 | 1.8µM* | 1.5µM* | . | ? | . | .
CCOCCCn1c(SCC(=O)Nc2ccc(C)cc2)nc2ccccc2c1=O | 16µM* | 15µM* | . | -28% | . | .
OCCN1CCN(CC(O)COc2ccc(C34CC5CC(CC(C5)C3)C4)cc2)CC1 (centres undefined) | 5.2µM* | 5.2µM* | ? | ? | ? | 6%
COc1ccc(C(CNC(=O)c2ccc(S(=O)(=O)N(C)C)cc2)N2CCCCC2)cc1 (centres undefined) | 12% | -9% | 8% | 2% | 5% | -2%
CS(=O)(=O)N1CCC(C(=O)Nc2ccccc2Br)CC1 | 15% | 5% | 2% | -9% | -4% | -1%
